Test results taken from PubChem BioAssay (EPA / NIEHS).
Records with an inconclusive call do not appear. Calls of active or inactive are those of the source. How the source made its calls, unless noted: active means hit-call score of the fitted dose curve at least 0.9, where 1 is the maximum; inconclusive means response in the unintended direction; inactive means score below 0.9.

Columns and labels:
[1] = molecular target: Estrogen receptor (Homo sapiens) (UniProt P03372); test: CCTE_Deisenroth_AIME_384WELL_LUC_Active: CCTE's 384-well Estrogen Receptor Transactivation Assay with AIME metabolic competence (ERTA luciferase; metabolism positive), Deisenroth Lab (AID 2284030)
Summary of the method: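 VM7Luc4E2 breast cells were given, for 24 hours, medium pre-incubated for 2 hours with parent chemical (0.002-200 uM, 10 concentrations) and alginate-encapsulated phenobarbital/beta-naphthoflavone-induced rat hepatic S9. Luciferase gain of signal was fitted against 17beta-estradiol; n=4 or more.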

[2] = CCTE_Deisenroth_AIME_384WELL_CTox_Active: Cytotoxicity Assessment (CTOX) in CCTE's 384-well Estrogen Receptor Transactivation Assay with AIME metabolic competence (metabolism positive), Deisenroth Lab (AID 2284037);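 further: chemicals first conditioned 2 h by alginate-bound induced rat liver S9 before cells; activity means signal loss indicating cell death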
Summary of the method: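 VM7Luc4E2 breast cells received medium pre-incubated 2 h with chemical over alginate microspheres holding induced male Sprague Dawley rat liver S9; viability read 24 h later by protease-substrate fluorescence. Loss of signal, bidirectional fit, 0.002–200 uM.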

[3] = molecular target: Estrogen receptor (Homo sapiens) (UniProt P03372); test: CCTE_Deisenroth_AIME_384WELL_LUC_Inactive: CCTE's 384-well Estrogen Receptor Transactivation Assay without AIME metabolic competence (ERTA luciferase; metabolism negative), Deisenroth Lab (AID 2284038);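 further: hits raise estrogen receptor luciferase signal so potencies reflect agonists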
Summary of the method: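 Chemicals (10-point series, 0.002 - 200 uM) were incubated 2 hours with alginate-water microsphere lids lacking S9, then the conditioned medium was transferred to VM7Luc4E2 breast cells for 24 hour. Luciferase induction was read by bioluminescence, fitted upward relative to 17beta-estradiol.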

[4] = CCTE_Deisenroth_AIME_384WELL_CTox_Inactive: Cytotoxicity Assessment (CTOX) in CCTE's 384-well Estrogen Receptor Transactivation Assay without AIME metabolic competence (metabolism negative), Deisenroth Lab (AID 2284039);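 further: cell viability via live-cell protease substrate cleaved to fluorescent probe; cells exposed 24 h to medium preincubated 2 h with alginate-water beads without S9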
Summary of the method: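 VM7Luc4E2 human breast cells received conditioned medium from a 2 h incubation of chemical with alginate-water microspheres (no S9), then were exposed 24 h. Viability was read as protease-substrate cleavage to a fluorescent probe; loss of signal was fitted bidirectionally over 0.002–200 uM.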

[5] = molecular target: Estrogen receptor (Homo sapiens) (UniProt P03372); test: CCTE_Deisenroth_AIME_384WELL_LUC_Shift: CCTE's 384-well Estrogen Receptor Transactivation Assay with AIME metabolic competence data shift (ERTA luciferase; difference in metabolism positive and negative), Deisenroth Lab (AID 2284041; active means hit-call score of the fitted dose curve at least 0.9, where 1 is the maximum; inactive means score below 0.9;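 further: shift is response with S9 minus without S9 so positive means metabolism raised ER signal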)
Summary of the method: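 Here, parent compounds undergo 2 h phase I metabolism by PB/BNF-induced rat S9 before 24 h transactivation in VM7Luc4E2 cells; the curve models S9-positive minus S9-negative response over a 10-point series.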

[6] = system: DIO2 (gene 1734); test: CCTE_GLTED_hDIO2: CCTE's human Deiodinase 2 (DIO2) Inhibition Assay, Great Lakes Toxicology and Ecology Division (GLTED) Lab (AID 2284050)
Summary of the method: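 Cell-free human DIO2 enzyme was incubated with test chemical for 3 h; iodide liberated from substrate was then quantified by the Sandell-Kolthoff reaction (absorbance), run in triplicate. Loss of signal versus DMSO baseline indicated inhibition.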

Chain of Estrogen receptor (Homo sapiens) (P03372 whole entry, looked up): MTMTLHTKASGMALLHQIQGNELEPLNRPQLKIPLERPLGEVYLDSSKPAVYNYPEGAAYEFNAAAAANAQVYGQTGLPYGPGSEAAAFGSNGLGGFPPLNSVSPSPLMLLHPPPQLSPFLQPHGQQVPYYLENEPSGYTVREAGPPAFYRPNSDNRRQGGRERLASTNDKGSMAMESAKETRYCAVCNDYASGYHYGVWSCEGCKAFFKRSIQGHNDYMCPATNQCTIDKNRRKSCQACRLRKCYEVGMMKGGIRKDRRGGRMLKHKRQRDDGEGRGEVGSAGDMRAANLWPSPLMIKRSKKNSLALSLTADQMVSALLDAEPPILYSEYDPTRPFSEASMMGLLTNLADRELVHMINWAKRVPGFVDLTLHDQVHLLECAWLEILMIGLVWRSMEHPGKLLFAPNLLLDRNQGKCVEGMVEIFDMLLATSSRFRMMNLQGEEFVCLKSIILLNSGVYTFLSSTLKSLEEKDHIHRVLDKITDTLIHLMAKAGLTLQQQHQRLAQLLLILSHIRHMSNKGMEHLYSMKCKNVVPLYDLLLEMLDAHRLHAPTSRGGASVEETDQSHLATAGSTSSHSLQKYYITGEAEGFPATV

| Compound | outcome [1] | outcome [2] | outcome [3] | outcome [4] | outcome [5] | AC50 [6] | AC50 [1] | AC50 [3] | AC50 [5] |
| --- | --- | --- | --- | --- | --- | --- | --- | --- | --- |
| CC(=O)OC/C=C(C)/C=C/C=C(C)/C=C/C1=C(C)CCCC1(C)C | inactive | inactive | inactive | inactive | inactive | 52600 nM (active) | – | – | – |
| CC(=O)C1=C(C)[C@@H]2C[C@@]3(C1)[C@H](C)CC[C@H]3C2(C)C | – | inactive | – | – | – | – | 0.204 nM (active) | 0.263 nM (active) | 0.848 nM (active) |
| CC(C)(C)C1CCC(O)CC1 (configuration not stated) | inactive | inactive | inactive | – | inactive | – | – | – | – |
| NC(N)=S | inactive | inactive | inactive | inactive | inactive | – | – | – | – |
| COc1ccc2[nH]cc(CCNC(C)=O)c2c1 | inactive | inactive | inactive | – | inactive | – | – | – | – |
| CC(C)C(=O)c1ccccc1 | inactive | inactive | inactive | inactive | inactive | – | – | – | – |
| CC(=O)CC(=O)N(C)C | inactive | inactive | inactive | inactive | inactive | – | – | – | – |
| CCC(C)COC(=O)CC(C)C (configuration not stated) | inactive | inactive | inactive | – | inactive | – | – | – | – |
| CCCCCCCCCCCCN1CCOCC1 | inactive | inactive | inactive | inactive | inactive | – | – | – | – |
| CC(CCO)CC(C)(C)C (configuration not stated) | inactive | inactive | inactive | inactive | inactive | – | – | – | – |
| CC(C)N(c1ccccc1)C(C)C | inactive | inactive | inactive | inactive | inactive | – | – | – | – |
| OC[C@H]1O[C@@H](O[C@H]2[C@H](O)[C@@H](O)[C@H](O)O[C@@H]2CO)[C@H](O)[C@@H](O)[C@H]1O | inactive | inactive | inactive | inactive | inactive | – | – | – | – |
